Data: ChEMBL document CHEMBL3433997, “St. Jude Leishmania screening dataset” (2016)

Experiments:
Type in all cases: functional
[1] = target: Solute carrier family 2, facilitated glucose transporter member 1 (Homo sapiens) (UniProt P11166); experiment: ST_JUDE_LEISH: Cytotoxicity at 2uM final concentration against transgenic Leishmania Mexicana promastigotes LmGLUT1 that are glucose transport deficient and complemented with the human glucose transporter GLUT1. Activity is measured by DNA content using SYBR green in vitro
Solute carrier family 2, facilitated glucose transporter member 1 (Homo sapiens), sequence (P11166 whole entry): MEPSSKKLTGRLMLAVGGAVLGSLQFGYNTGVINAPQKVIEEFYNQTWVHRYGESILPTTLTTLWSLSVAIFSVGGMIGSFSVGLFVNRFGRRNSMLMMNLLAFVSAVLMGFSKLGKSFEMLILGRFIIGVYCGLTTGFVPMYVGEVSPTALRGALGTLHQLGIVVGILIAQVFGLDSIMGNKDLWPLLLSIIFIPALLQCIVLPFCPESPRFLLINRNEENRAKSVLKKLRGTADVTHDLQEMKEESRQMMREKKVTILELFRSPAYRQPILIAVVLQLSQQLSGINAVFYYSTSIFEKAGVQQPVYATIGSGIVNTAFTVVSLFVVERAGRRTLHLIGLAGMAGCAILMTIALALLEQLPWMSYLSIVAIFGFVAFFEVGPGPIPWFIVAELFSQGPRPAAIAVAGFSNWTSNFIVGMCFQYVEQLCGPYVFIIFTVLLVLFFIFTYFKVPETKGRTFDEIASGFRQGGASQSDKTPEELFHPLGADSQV

[2] = target: Hexose transporter 1 (Plasmodium falciparum) (UniProt O97467); experiment: ST_JUDE_LEISH: Cytotoxicity at 2uM final concentration against transgenic Leishmania Mexicana promastigotes LmPfHT that are glucose transport deficient and complemented with the Plasmodium falciparum hexose transporter. Activity is measured by DNA content using SYBR green in vitro
[3] = target: Glucose transporter (Leishmania mexicana) (UniProt O61059); experiment: ST_JUDE_LEISH: Cytotoxicity at 2uM final concentration against transgenic Leishmania Mexicana promastigotes LmGT2 that are glucose transport deficient and complemented with the L. Mexicana glucose transporter 2. Activity is measured by DNA content using SYBR green in vitro

Row | SMILES | inhibition [1] [%] | inhibition [2] [%] | inhibition [3] [%]
1 | Cc1cccc2nc(-c3cccc(-c4cccc(CNCc5ccccc5)c4)c3)[nH]c12 | 1.86 | 0.34 | 0.66
2 | FC(F)(F)c1cccc(N=C(S)NN=Cc2ccccn2)c1 | -0.57 | 4.7 | 1.52
3 | c1csc(-c2nc(N3CCCC3)ncc2-c2ccsc2)n1 | 0.85 | -0.18 | 1.26
4 | CCCC(=O)Nc1ccc(OCCCN(Cc2ccccc2F)c2ccc(C#N)c(C(F)(F)F)c2)cc1 | 1.79 | 0.66 | 0.71
5 | O=C(N[C@@H](Cc1ccccc1)C(=O)NC1CCCc2ccccc21)c1ccc(O)c(-c2ccc(Cl)c(Cl)c2)c1 (some centres not stated) | 0.59 | 0.41 | -0.1
6 | O=C(Nc1cccc(-c2cccc(-c3nc4cc(C(F)(F)F)ccc4[nH]3)c2)c1)c1c[nH]cn1 | 1.86 | 3.96 | -1.42
7 | COc1ccc(CCNCCCCCCNCCc2ccc(Cl)c(Cl)c2)cc1OC | 4.21 | 3.9 | 3.76
8 | CC(=O)Nc1csc(-c2cnc(/C=C(\C)C[C@@H]3OC[C@H](C[C@@H]4O[C@H]4[C@@H](C)[C@H](C)O)[C@@H](O)[C@H]3O)o2)c1 | 3.6 | 4.42 | 2.39
9 | COc1ccc2nccc([C@H](O)CN3CCC(NCc4cc(C)c5c(c4)OCCO5)CC3)c2n1 | 5.84 | 8.31 | -2.32
10 | CC(C)(C(=O)Nc1ccc(C2CCC(NCC3CC3)CC2)c(Cl)c1)c1cccc(OC(F)F)c1 (configuration not stated) | 9.94 | 8.75 | 9.65
11 | CN(C)CCC(O)C=C(c1ccc(Cl)cc1)c1ccc(Cl)cc1 (configuration not stated) | 9.31 | 7.5 | 4.86
12 | Cc1cccc2nc(-c3ccc(-c4ccc(NC(=O)Nc5ccc(Cl)c(Cl)c5)cc4)s3)[nH]c12 | 1.5 | 1.27 | -6.86
13 | CN(C)CCCOc1ccc(-c2csc(NC(=N)NCc3ccccc3)n2)cc1 | 1.32 | 6.08 | 3.86
14 | COc1cc(Nc2ncc3c(C)nc(-c4cccc(Nc5ccc(CN6CCS(=O)(=O)CC6)cc5)c4)n3n2)cc(OC)c1OC | 14 | 5.79 | 3.49
15 | Cc1cnc(NC(=O)c2cn(-c3ccccc3)nc2-c2cccs2)s1 | 14.6 | 13.2 | 13.9
16 | Cc1c[nH]c2cc(/C=C/C(=O)NC3CCC(CCN4CCc5ccc(C#N)cc5CC4)CC3)ccc12 (configuration not stated) | 2.72 | 1.75 | 2.01
17 | COc1ccc(CCNCCCCCCNCCc2ccc(-c3ccccc3)cc2)cc1OC | 92.8 | 94.9 | 49.7
18 | CC(Cc1ccc(CNC(=O)c2ccc(CC(C)NCCc3cccc(Cl)c3)cc2)cc1)NCCc1cccc(Cl)c1 (configuration not stated) | 1.09 | 8.32 | 2.1
19 | N#Cc1ccc(N[C@@H](CC2CCCCC2)C(=O)N[C@@H]2CCCc3ccccc32)c2ccccc12 | 0.46 | 1.88 | 0.82
